Anthrax LT inh: blocks cellular internalization of anthrax lethal toxin; Cells, anthrax lethal toxin internalization, FRET ratio (460/530); 0.67% of 70,000 active; AID 912; Potency, µM (highest dose often 40 µM), without a hit: at the highest dose activity change, negative = inhibition, actives largely listed as inhibitors; note: % is set by controls: 0 for no effect and ±100 for the full control effect; nearly all actives have a fitted effect of over 50% in size
AmpC det inh: AmpC beta-lactamase inhibition, detergent assay; P00811; purified AmpC, nitrocefin hydrolysis with detergent; Potency, µM (top dose mostly 28.7 µM), for inactives: top-dose activity change, negative = inhibition; 0.09% of 71,000 active; AID 584; active = well fitted curve in the direction sought with a large enough effect; inconclusive = small, poorly fitted or top-dose-only effect; note: % is set by controls: 0 for no effect and ±100 for the full control effect
Target sequence (P00811 whole entry, looked up): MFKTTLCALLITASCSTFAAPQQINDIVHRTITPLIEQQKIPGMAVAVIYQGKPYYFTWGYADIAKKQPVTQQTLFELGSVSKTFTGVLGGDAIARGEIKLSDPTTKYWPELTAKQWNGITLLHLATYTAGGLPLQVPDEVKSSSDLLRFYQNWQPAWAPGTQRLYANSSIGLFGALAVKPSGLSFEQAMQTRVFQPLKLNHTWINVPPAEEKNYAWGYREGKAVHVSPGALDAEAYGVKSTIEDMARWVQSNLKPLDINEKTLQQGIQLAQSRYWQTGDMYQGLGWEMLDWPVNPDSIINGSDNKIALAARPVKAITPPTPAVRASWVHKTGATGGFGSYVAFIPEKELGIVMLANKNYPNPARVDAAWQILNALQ
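E. coli AmpC (5.3 nM) in 20 mM phosphate pH 7.0 with 0.01% Triton X-100, preincubated 15 min RT with compound; nitrocefin (2 uL of 800 uM stock) hydrolysis followed by 480 nm absorbance every 20 s over 4 min.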
AmpC nodet inh: AmpC beta-lactamase inhibition, detergent-free assay | P00811 | AmpC nitrocefin hydrolysis, absorbance 480 nm, no detergent | Potency, µM (titrated, usually from 28.7 µM), inactives show at the highest dose activity change, negative = inhibition | 1.8% of 71,000 active | AID 585; note: % of control where 0% means no effect
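AmpC in 20 mM phosphate buffer pH 7.0 was preincubated 15 min at room temperature with compounds. Nitrocefin (800 uM stock) was then added and hydrolysis followed at 480 nm every 20 s for 4 min.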
SmPrx2 inh: blocks S. mansoni peroxiredoxin 2 enzymatic activity; Potency, µM; S. mansoni Prx2 activity coupled to TGR/GSH (TGR is thioredoxin glutathione reductase), NADPH fluorescence loss, qHTS; 0.07% of 65,000 active; AID 448
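Coupled assay in which S. mansoni TGR passes NADPH reducing equivalents via glutathione to Prx2, which reduces H2O2. Compounds were preincubated 15 min at room temperature with 25 nM TGR/50 nM Prx2 mix. Kinetic NADPH fluorescence loss (ex 365/em 450 nm) was monitored.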
An asterisk follows results filed as active; ? = inconclusive; / = no result shown; ! = not confirmed by another sample; [ ] = dose if it differs, or a comment. Shown are actives, neighbours in structure and some others; about 2.4% of the full set was active somewhere. Unless noted, calls come from the whole dose curve. Potency is the fitted concentration of half-maximal effect.

SMILES	Anthrax LT inh	AmpC det inh	AmpC nodet inh	SmPrx2 inh
CCC(C)NC(=O)c1ccc(CS(=O)(=O)c2ccc(OC)cc2)o1 (configuration not stated)	-7%	12%	4µM*[single pt active]	>57
CCC(C)N(CCNC(=O)CC1Oc2ccc(C)cc2NC1=O)C1CCCCC1 (configuration not stated)	?	8%	7%	>57
O=c1cc(-c2ccccc2Cl)c2c([nH]1)CCC2	4%	13%	4µM*[single pt active]	>57
CCOC(=O)c1cnc2c(C#N)c(C)nn2c1-c1ccccc1	-10%	10%	4µM*[single pt active]	/
CCCNC(=O)c1noc2c1CCc1ccccc1-2	-6%	14%	3.2µM*[single pt active]	>57
CCOC(=O)C1CCCN(c2c(NCCCN(C)Cc3ccccc3)c(=O)c2=O)C1 (configuration not stated)	-11%	-3%	-4%	>57
OCC(O)CO	6%	12%	5%	/
COc1c(O)ccc2c1CN1CCc3cc4c(cc3[C@@H]1C2)OCO4	?	-4%[5.75 µM]	1%[5.75 µM]	>57
O=C(NCc1ccccc1)C1CCCN(S(=O)(=O)c2cccnc2)C1 (configuration not stated)	-6%	-2%	0%	>57
CN(C)c1ncnc2ccc(-c3ccccc3C(F)(F)F)cc12	-13%	9%	80%	>57
Cc1noc(C)c1C(=O)Nc1nc(C23CC4CC(CC(C4)C2)C3)cs1	10µM*	-3%	0%	>57
Oc1cc(Cl)c(Cl)c(Cl)c1	13µM*	10%	-17%	/
COc1ccc(-n2c(Cc3cc(=O)[nH]c(=O)[nH]3)nnc2SCc2ccccc2)cc1	3%	10%	4µM*[single pt active]	>57
CN(C)C(=O)Cn1nc(-c2ccccc2)c2ccccc2c1=O	4%	-3%	11%	>57
N#Cc1c(NC(=O)COC(=O)C2CC3C=CC2C3)oc(-c2ccccc2)c1-c1ccccc1 (configuration not stated)	?	-3%	10µM*	>57
COc1ccc(-c2noc(CN(C)S(=O)(=O)c3ccc(Cl)cc3)n2)cc1OC	13µM*	-5%	104%	>57
CC(C)N(Cc1nc(-c2ccccc2)no1)C(=O)CSc1ccccc1	-28%	-1%	38%	>57
Cn1c(Cn2c(=O)sc3ccccc32)nnc1SCc1ccccn1	-2%	1%	11%	>57
COc1ccccc1OCCn1cc(C(=O)c2ccco2)c2ccccc21	10µM*	6%	6%	>57
Cn1nc(-c2ccc(Cl)cc2)c2cc(C(=O)N3CCC(N4CCCCC4)CC3)sc21	-7%	16%	44%	>57
CC1=NCCc2c1[nH]c1cc(O)ccc21	?	1%	13µM*!	>57
Cc1cc(Nc2ccccc2)nc(-c2ccccc2O)n1	13µM*	-3%	3%	>57
COc1ccc(C2CC(c3c(Cl)cccc3Cl)n3nc(N)nc3N2)cc1 (configuration not stated)	?	7%	4µM*[single pt active]	>57
Cn1c(Cn2c(=O)sc3ccccc32)nnc1SCC(=O)Nc1ccc(Cl)cc1	8%	11%	4µM*[single pt active]	>57
Cn1cccc1C(=O)N1CCC2(CCCN(C(=O)Nc3cccc(F)c3)C2)CC1	6%	-2%	51%	>57
SMILES	Anthrax LT inh	AmpC det inh	AmpC nodet inh	SmPrx2 inh
O=C(Cn1nc(Cc2cccnc2)c2ccccc2c1=O)N1CCC2(CC1)OCCO2	11%	1%	-6%	>57
CC(C)Cc1cc(C(=O)Nc2c(F)cc(F)cc2Br)no1	-23%	15%	4µM*[single pt active]	>57
O=C(NC1CCCC1)c1ccc(CS(=O)(=O)c2ccc(Br)cc2)o1	-26%	8%	4µM*[single pt active]	>57
CC1=C/C(=C\c2ccc3c(c2)OCO3)C(=O)S1	?	?	13µM*	>57
CS(=O)(=O)c1ccc(Cn2c3c(c4cc(F)cc(F)c42)CCC[C@H]3CC(=O)O)cc1	-4%	6%	91%	>57
c1ccc2c(N3CCCCC3)nc(N3CCCC3)nc2c1	10µM*	-5%	22%	>57
CCCCCCCCCCCCCCC/C=C\[C@H](O)[C@@H](NC(=O)CCCCCCCCCCCCC)OC (tested in a mixture with another compound)	6%	-3%	0%	>26
Cc1nc2ccc(S(=O)(=O)NC(C(=O)NCc3cccs3)C(C)C)cc2s1 (configuration not stated)	-13%	11%	4µM*[single pt active]	>57
CCOC(=O)Cn1c(=O)oc2cc(S(=O)(=O)NCc3ccccn3)ccc21	9%	12%	17%	>57
